In PubChem BioAssay (Tox21):
Records with an inconclusive call do not appear. Activity calls are given as the source filed them. Unless noted, calls follow the shape of the full dose curve.

Key:
[1] = Nuclear factor erythroid 2-related factor 2/antioxidant responsive element (Nrf2/ARE) small molecule agonists: qHTS cell viability counter screen in human keratinocytes (AID 1919968; active = well fitted curve in the direction sought with a large enough effect in the repeat runs; an effect the other way counts as inactive or inconclusive; also: nearly all actives have a fitted effect of over 55% in size)
Summary of the method: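 Cells of the KeratinoSens line were plated at 1,500 per well and left for 5 h before compound transfer from DMSO stocks. After a 23 h incubation (37 C, 5% CO2), CellTiter-Fluor was added. Signal was taken as fluorescence intensity 1 h later.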

[2] = Nuclear factor erythroid 2-related factor 2/antioxidant responsive element (Nrf2/ARE) small molecule agonists: luciferase reporter gene qHTS assay in human keratinocytes (AID 1919969); also: nearly all actives have a fitted effect of over 35% in size
[3] = molecular target: Gonadotropin-releasing hormone receptor (Homo sapiens) (UniProt P30968); test: Human gonadotropin-releasing hormone receptor (GnRHR) small molecule agonists, calcium flux assay in GnRHR-HEK293 cells (AID 1920063); also: nearly all actives have a fitted effect of over 35% in size
Summary of the method: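 Compounds dissolved in DMSO are pin-transferred onto dye-loaded GnRHR-HEK293 cells, which were seeded 18 h before at 37 C/5% CO2. Calcium signal is read as fluorescence intensity at 1 s intervals for 3 min.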

[4] = molecular target: KiSS-1 receptor (Homo sapiens) (UniProt Q969F8); test: Human kisspeptin (KISS1R) small molecule agonists, calcium flux assay in KISS1R-HEK293 cells (AID 1920064; active = well fitted curve in the direction sought with a large enough effect in the repeat runs; an effect the other way counts as inactive or inconclusive)
Summary of the method: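 Cell line: HEK293, stable human KISS1R. Dye loading 1 h at 37 C after 18 h culture. Read: kinetic fluorescence, 480/540 nm, 3 min at 1 s intervals.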

[5] = G protein-coupled receptor (GPCR) small molecule agonists, calcium flux assay: HEK293 wild type cell line counter screen (AID 1920065)
Summary of the method: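 Tox21 10K compounds, 15 concentrations each in triplicate, pin-transferred in DMSO onto dye-loaded cells; kinetic read at 480/540 nm for 3 min, 1 s intervals.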

[6] = p53 small molecule agonists, cell-based qHTS assay with human liver microsomes (AID 1963577)
Summary of the method: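 Cells carrying a p53-responsive bla reporter were rested 5 h (37 C, 5% CO2) before compound transfer. Human liver microsomes plus NADPH, 0.5 mg/mL final apiece, supplied metabolism during the 16 h 37 C exposure.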

[7] = p53 small molecule agonists, cell-based qHTS assay with rat liver microsomes (AID 1963578)
Summary of the method: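 Fluorescence from a beta-lactamase reporter under a p53 response element was measured after cells had been incubated 16 h at 37 C with test compound and rat liver microsomes plus NADPH (0.5 mg/mL final each).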

[8] = p53 small molecule agonists, cell-based qHTS assay with human liver microsomes: qHTS cell viability counter screen (AID 1963579); also: nearly all actives have a fitted effect of over 45% in size
Summary of the method: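 Seed p53RE-bla cells at 4,000 per well; incubate 5 h at 37 C; add compound, human liver microsomes and NADPH; incubate 16 h at 37 C; add CellTiter-Glo; after 30 min at room temperature, read luminescence.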

[9] = p53 small molecule agonists, cell-based qHTS assay with rat liver microsomes: qHTS cell viability counter screen (AID 1963580); also: nearly all actives have a fitted effect of over 45% in size
Summary of the method: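 Counter screen for cytotoxicity under metabolic activation: rat liver microsomes and NADPH, 0.5 mg/mL final each, added with compounds to p53RE-bla HCT-116 cells; 16 h at 37 C, then ATP luminescence read.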

[10] = p53 small molecule agonists, cell-based qHTS assay: qHTS cell viability counter screen (AID 1963581); also: nearly all actives have a fitted effect of over 45% in size
Summary of the method: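 ATP content measured by luminescence in HCT-116 p53RE-bla cells treated 16 h at 37 C, same wells as the reporter screen.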

[11] = molecular target: 5-hydroxytryptamine receptor 2A (Homo sapiens) (UniProt P28223); test: 5-hydroxytryptamine receptor 2A (HTR2A) small molecule antagonists, cell-based qHTS assay (AID 1963586); also: nearly all actives have a fitted effect of over 45% in size
Summary of the method: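 CHO cells stably expressing human HTR2A were plated for 18 h at 37 C, then loaded with calcium dye for 1 h. Compounds were preincubated 5 min at room temperature before DOI (4 nM solution) was added. Kinetic fluorescence was read for 3 min.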

[12] = molecular target: 5-hydroxytryptamine receptor 2A (Homo sapiens) (UniProt P28223); test: 5-hydroxytryptamine receptor 2A (HTR2A) small molecule agonists, cell-based qHTS assay (AID 1963587); also: nearly all actives have a fitted effect of over 30% in size
Summary of the method: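 HTR2A-CHO cells, plated 18 h at 37 C/5% CO2, dye-loaded 1 h at 37 C; compounds in DMSO added by pin tool (agonist mode). Intracellular calcium flux read as kinetic fluorescence on FDSS over 2 min at 1 s intervals.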

[13] = molecular target: Muscarinic acetylcholine receptor M1 (Homo sapiens) (UniProt P11229); test: Cholinergic receptor muscarinic 1 (CHRM1) small molecule antagonists, cell-based qHTS assay (AID 1963588); also: nearly all actives have a fitted effect of over 40% in size
Summary of the method: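 Compounds were tested at 15 concentrations in three independent runs. Dye-loaded CHRM1-CHO cells were exposed 5 min at room temperature before stimulation by acetylcholine added at 50nM. Intracellular calcium was read kinetically on FDSS for 3 min.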

[14] = molecular target: Muscarinic acetylcholine receptor M1 (Homo sapiens) (UniProt P11229); test: Cholinergic receptor muscarinic 1 (CHRM1) small molecule agonists, cell-based qHTS assay (AID 1963589); also: nearly all actives have a fitted effect of over 35% in size
Summary of the method: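 Homogeneous fluorescence calcium flux, agonist mode. Human M1-expressing CHO cells; compound dosed at 15 concentrations, three independent runs; signal sampled every 1 sec.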

[15] = cAMP Responsive Elements (CRE) small molecule agonists, cell-based qHTS assay (AID 1963590)
Summary of the method: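 HEK 293T cells stably bearing CRE-bla were plated at 2,000 cells per well and rested 18 h. Compounds, positive controls or DMSO were added for 3 h at 37 C. LiveBLAzer B/G substrate was then loaded for 2 h at room temperature.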

[16] = cAMP Responsive Elements (CRE) small molecule antagonists, cell-based qHTS assay (AID 1963591; active = well fitted inhibition curve with a large enough effect in the signal ratio in the repeat runs, not every such curve was filed as active; the % refers to the signal ratio)
Summary of the method: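 First, CRE-bla HEK293T cells settled 18 h at 37 C. Next, compound and 0.25 uM final NKH477 were applied for 3 h. Last, LiveBLAzer B/G substrate was loaded for 2 h at room temperature.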

[17] = molecular target: Beta-2 adrenergic receptor (Homo sapiens) (UniProt P07550); test: Adrenergic beta2 receptor (ADRB2) small molecule antagonists, cell-based qHTS assay (AID 1963592); also: series mostly up to about 92 µM; nearly all actives have a fitted effect of over 50% in size
Summary of the method: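 Assay format: CHO-ADRB2 cells, 18-20hr seeding at 37C/5% CO2, then compound plus 1nM isoproterenol agonist mix for 0.5hr RT. Homogeneous time-resolved fluorescence cAMP detection after 1hr, expressed as 665/615 nm ratio.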

[18] = molecular target: D(2) dopamine receptor (Homo sapiens) (UniProt P14416); test: Dopamine D2 receptor (DRD2) small molecule agonists, cell-based qHTS assay (AID 1963594); also: nearly all actives have a fitted effect of over 35% in size
Summary of the method: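 HEK293 cells stably expressing DRD2 were cultured 24 h at 37 C, then given Ro20-1724 (0.1 mM final) and compounds for 10 min at room temperature. NKH477 (200nM) was then added for 30 min. cAMP was read by HTRF.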

[19] = molecular target: D(2) dopamine receptor (Homo sapiens) (UniProt P14416); test: Dopamine D2 receptor (DRD2) small molecule antagonists, cell-based qHTS assay (AID 1963595; active = well fitted inhibition curve with a large enough effect in the signal ratio in the repeat runs, with a control signal flat; the % refers to the signal ratio)
Summary of the method: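 HEK293 cells stably expressing DRD2 were preincubated with 0.1 mM Ro20-1724, then with compound for 10 min at room temperature. Cells were stimulated with 200 nM NKH477 plus 12 nM quinpirole for 30 min, and cAMP was read by HTRF.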

[20] = p53 small molecule agonists, cell-based qHTS assay (AID 1963582; active = well fitted activation curve with a large enough effect in the signal ratio in the repeat runs, not every such curve was filed as active; the % refers to the signal ratio)
Summary of the method: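 16 h compound exposure (37 C) of p53 response element–bla cells, preceded by 5 h recovery at 37 C/5% CO2; read-out via LiveBLAzer B/G FRET substrate, 2 h RT, fluorescence intensity.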

Measured: Potency

Sequence of 5-hydroxytryptamine receptor 2A (Homo sapiens) (P28223 whole entry, looked up): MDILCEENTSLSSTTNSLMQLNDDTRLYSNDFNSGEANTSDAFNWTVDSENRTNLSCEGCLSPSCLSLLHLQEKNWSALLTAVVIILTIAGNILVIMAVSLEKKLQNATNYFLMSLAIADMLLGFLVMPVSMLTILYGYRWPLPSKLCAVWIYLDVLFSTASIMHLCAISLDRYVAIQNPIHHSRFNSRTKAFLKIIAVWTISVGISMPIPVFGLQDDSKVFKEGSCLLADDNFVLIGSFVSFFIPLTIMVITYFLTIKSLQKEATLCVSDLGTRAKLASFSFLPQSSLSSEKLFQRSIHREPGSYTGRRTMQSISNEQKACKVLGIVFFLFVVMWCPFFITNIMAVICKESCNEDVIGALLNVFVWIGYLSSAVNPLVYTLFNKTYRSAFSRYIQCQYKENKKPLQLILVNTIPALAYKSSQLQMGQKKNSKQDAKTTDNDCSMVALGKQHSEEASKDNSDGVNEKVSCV
Sequence of Beta-2 adrenergic receptor (Homo sapiens) (P07550 whole entry, looked up): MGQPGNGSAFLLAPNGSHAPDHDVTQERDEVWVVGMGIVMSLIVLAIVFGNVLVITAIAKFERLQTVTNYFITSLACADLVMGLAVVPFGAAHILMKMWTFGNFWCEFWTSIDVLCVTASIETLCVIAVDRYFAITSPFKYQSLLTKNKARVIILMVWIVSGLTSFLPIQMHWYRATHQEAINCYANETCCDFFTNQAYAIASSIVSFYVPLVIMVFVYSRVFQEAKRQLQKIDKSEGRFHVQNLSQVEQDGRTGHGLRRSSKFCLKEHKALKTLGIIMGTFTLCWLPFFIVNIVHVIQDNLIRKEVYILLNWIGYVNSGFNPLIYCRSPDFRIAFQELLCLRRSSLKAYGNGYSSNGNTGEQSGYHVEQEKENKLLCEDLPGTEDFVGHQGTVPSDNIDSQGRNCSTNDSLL
Sequence of Gonadotropin-releasing hormone receptor (Homo sapiens) (P30968 whole entry, looked up): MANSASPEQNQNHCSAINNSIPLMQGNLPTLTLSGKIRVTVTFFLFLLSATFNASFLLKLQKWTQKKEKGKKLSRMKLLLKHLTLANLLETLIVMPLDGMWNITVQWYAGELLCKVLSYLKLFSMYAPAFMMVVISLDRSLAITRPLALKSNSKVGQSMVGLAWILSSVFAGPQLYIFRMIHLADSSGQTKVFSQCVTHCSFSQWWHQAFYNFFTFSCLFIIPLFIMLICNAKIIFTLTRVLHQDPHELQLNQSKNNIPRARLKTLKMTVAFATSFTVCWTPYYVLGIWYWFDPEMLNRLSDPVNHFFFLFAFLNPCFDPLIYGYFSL
Sequence of D(2) dopamine receptor (Homo sapiens) (P14416 whole entry, looked up): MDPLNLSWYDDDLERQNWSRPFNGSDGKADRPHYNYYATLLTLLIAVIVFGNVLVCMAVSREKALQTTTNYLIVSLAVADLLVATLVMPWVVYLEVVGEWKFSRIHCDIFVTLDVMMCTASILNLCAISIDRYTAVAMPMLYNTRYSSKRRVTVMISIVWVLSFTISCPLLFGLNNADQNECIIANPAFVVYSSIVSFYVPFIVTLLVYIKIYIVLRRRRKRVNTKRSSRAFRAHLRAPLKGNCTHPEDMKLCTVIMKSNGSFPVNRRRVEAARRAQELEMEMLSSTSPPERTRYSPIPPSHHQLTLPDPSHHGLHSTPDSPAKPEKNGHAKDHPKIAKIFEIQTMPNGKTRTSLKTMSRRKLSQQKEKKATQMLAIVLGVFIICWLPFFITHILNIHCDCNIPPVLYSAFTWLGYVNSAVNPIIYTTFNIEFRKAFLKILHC
Sequence of Muscarinic acetylcholine receptor M1 (Homo sapiens) (P11229 whole entry, looked up): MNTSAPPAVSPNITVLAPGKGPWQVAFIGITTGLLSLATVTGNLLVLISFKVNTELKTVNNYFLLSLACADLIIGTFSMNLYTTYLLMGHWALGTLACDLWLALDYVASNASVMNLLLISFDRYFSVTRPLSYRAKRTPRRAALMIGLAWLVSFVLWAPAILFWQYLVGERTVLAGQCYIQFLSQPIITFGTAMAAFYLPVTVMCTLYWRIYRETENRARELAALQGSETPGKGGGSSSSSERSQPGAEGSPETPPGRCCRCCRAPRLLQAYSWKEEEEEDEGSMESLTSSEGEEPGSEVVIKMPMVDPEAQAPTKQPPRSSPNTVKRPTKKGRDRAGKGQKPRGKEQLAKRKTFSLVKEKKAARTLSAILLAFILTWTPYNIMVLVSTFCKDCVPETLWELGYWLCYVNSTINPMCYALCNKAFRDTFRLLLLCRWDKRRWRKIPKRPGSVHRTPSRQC
Sequence of KiSS-1 receptor (Homo sapiens) (Q969F8 whole entry, looked up): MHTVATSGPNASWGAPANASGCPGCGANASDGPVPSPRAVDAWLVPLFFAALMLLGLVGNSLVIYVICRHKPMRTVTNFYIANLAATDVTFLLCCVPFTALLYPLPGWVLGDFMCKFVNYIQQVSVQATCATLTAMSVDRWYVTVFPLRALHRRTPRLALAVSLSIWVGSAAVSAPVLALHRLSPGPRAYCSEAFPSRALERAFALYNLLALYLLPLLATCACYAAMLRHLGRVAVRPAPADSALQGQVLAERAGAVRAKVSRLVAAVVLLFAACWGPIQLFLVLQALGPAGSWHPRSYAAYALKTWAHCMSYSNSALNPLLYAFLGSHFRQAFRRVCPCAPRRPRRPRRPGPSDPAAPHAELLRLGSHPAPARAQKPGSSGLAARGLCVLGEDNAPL

C#CC(O)CCC (stereo unspecified)
not listed: [20]
inactive: all other assays above

CC(C)=CCC/C(C)=C/C(=O)O
not listed: [18] | [20]
inactive: all other assays above

Oc1cc(O)c2c(c1)O[C@H](c1ccc(O)c(O)c1)[C@H](O)C2
not listed: [10] | [19]
inactive: all other assays above

COc1ccc(N=[N+]([O-])c2ccc(OC)cc2)cc1
not listed: [13] | [15] | [20]
inactive: all other assays above

O=c1cc(CO)occ1O
not listed: [12] | [15] | [20]
inactive: all other assays above

CCCCCCCC(=O)[O-].CCCCCCCC(=O)[O-].[Zn+2]
not listed: [20]
inactive: all other assays above

O=C(O)Cc1ccc(CCNS(=O)(=O)c2ccc(Cl)cc2)cc1
not listed: [17] | [20]
inactive: all other assays above
